The text below walks through data of PubChem BioAssay (Tox21).

SMILES strings stand for the structures. Records with an inconclusive call do not appear. A number with no mark means an inactive call. Calls of active or inactive are those of the source. The call rests on the fitted dose curve.
On the % scale 0 is the no-effect control and ±100 the full control effect; potency means the concentration at half of the fitted maximal effect.

A short description of the assay: Nuclear factor erythroid 2-related factor 2/antioxidant responsive element (Nrf2/ARE) small molecule agonists: luciferase reporter gene qHTS assay in human keratinocytes (AID 1919969). Further: nearly all actives have a fitted effect of over 35% in size. To be noted: KeratinoSens HaCaT ARE-luciferase, luminescence, 24 h; series mostly up to 92.4 µM; activity, positive = activation: at the top concentration. From the text: National Center for Advancing Translational Sciences [NCATS]
Division of Preclinical Innovation [DPI]
U.S. Environmental Protection Agency [EPA]
National Institutes of Environmental Health Sciences [NIEHS]
National Toxicology Program [NTP]
U.S. Food and Drug Administration [FDA]
Oxidative stress has been implicated in the pathogenesis of a variety of diseases ranging from cancer to neurodegeneration. The antioxidant response element (ARE) signaling pathway plays an important role in the amelioration of oxidative stress. The KeratinoSens (Givaudan, Switzerland) is an in vitro test method which quantifies luciferase induction as a measure of activation of Keap1-Nrf2-antioxidationt/electrophile response element (ARE) dependant pathway in HaCaT human keratinocytes stably transfected with a selectable plasmid. The KeratinoSens assay is a cell-based assay with a reporter cell line to detect potential skin sensitizers by their ability to induce the Nrf2/ARE-response. The activation of the report gene under culture conditions can be detected by ONE-Glo Luciferase Assay System (Promega, Madison, WI). This cell line has been used to screen the Tox21 10K compound library to identify agonists that induce oxidative stress. The cytotoxicity of the Tox21 compound library against the KS-ARE cell line was tested in parallel by measuring the cell viability using CellTiter- Fluor assay system (Promega, Madison, WI) in the same wells.
HaCaT derived cell line KeratinoSens were dispensed at 1,500 cells/5uL/well in 1536-well white wall/solid bottom plates using a Multidrop Combi (ThermoFisher Scientific, Waltham, MA) dispenser. After the assay plates were incubated at 37 C/5% CO2 for 5 h, 23 nL of compounds dissolved in DMSO, positive controls or DMSO only was transferred to the assay plate by a pintool workstation (Kalypsys, San Diego, CA). The plates were incubated at 37 C/5% CO2 for 23 h, followed by addition of 1uL/well of CellTiter-Fluor reagent into the assay plates using a Flying Reagent Dispenser (Aurora Discovery, San Diego, CA) for cell viability readout that measures cytotoxicity. After 1 h incubation at 37 C/5% CO2 the fluorescence intensity was measured using a ViewLux (PerkinElmer, Shelton, CT) plate reader. Then 4uL/well of One-Glo were added using a Flying Reagent Dispenser. After the plates were incubated at room temperature for 30 min, the luminescence intensity in the assay plates was measured using ViewLux plate reader.
With `COc1cccc(CCc2ccccc2OCC(CN(C)C)OC(=O)CCC(=O)O)c1` (stereo not given), the “activity, positive = activation” value is -3.42% [at 42.5 µM].

Turning to `CC/C=C\CCCCCCCCCCOC(C)=O`, the “activity, positive = activation” value was 1.73%.

Turning to `CCCCOC(=O)c1ccccc1C(=O)OCC(CC)CCCC` (stereo not given), the Potency is 43.3 µM (active).

As to `O=C(NN1CCCC1)NS(=O)(=O)c1ccc(Cl)cc1`, the “activity, positive = activation” value was -2.58% [at 42.5 µM].

In the case of `COC(=O)Nc1nc2ccc(C(=O)c3ccccc3)cc2[nH]1`, the Potency is 3.76 µM (active).

For the molecule `O=C(O)c1ccccc1-c1ccc(C(F)(F)F)cc1`, the “activity, positive = activation” value is -3.64% [at 42.5 µM].

As for `CCOCN(C(=O)CS(=O)(=O)O)c1c(C)cccc1CC`, the “activity, positive = activation” value is 8.69%.

For `C=Cc1ccc(S(=O)(=O)O)cc1`, the “activity, positive = activation” value was 18.9%.

In the case of `CCOC(=O)OC(C)OC(=O)[C@@H]1N2C(=O)[C@@H](NC(=O)[C@H](N)c3ccccc3)[C@H]2SC1(C)C` (stereo not given in full), the “activity, positive = activation” value was 5.19% [at 42.5 µM].

With `CC(=O)O[C@@]12CO[C@@H]1C[C@H](O)[C@@]1(C)C(=O)[C@H](O)C3=C(C)[C@@H](OC(=O)[C@H](O)[C@@H](NC(=O)OC(C)(C)C)c4ccccc4)C[C@@](O)([C@@H](OC(=O)c4ccccc4)[C@H]21)C3(C)C`, the “activity, positive = activation” value is 3.46% [at 42.5 µM].

For `C=C1C(=C/C=C2\CCC[C@]3(C)[C@@H]([C@H](C)/C=C/[C@@H](O)C4CC4)CC[C@@H]23)C[C@@H](O)C[C@@H]1O`, the “activity, positive = activation” value was 0.151% [at 42.5 µM].

Take `Nc1cc(N)cc(C(=O)O)c1`: the “activity, positive = activation” value was -1.28%.

Consider `CCOCC(C)O` (stereo not given), for which the “activity, positive = activation” value was -1.86%.

`Cc1ccc(-c2ncc(Cl)cc2-c2ccc(S(C)(=O)=O)cc2)cn1`: the “activity, positive = activation” value is -9.05% [at 42.5 µM].

On to `C=CC(=C)CCCC(C)(C)OC(C)=O`, for which the “activity, positive = activation” value is 11%.

As to `Nc1cccc2c(N)cccc12`, the Potency was 13.7 µM (active).

As for `CC(C)C[C@H](NC(=O)[C@H](Cc1ccccc1)NC(=O)c1cnccn1)B(O)O`, the Potency was 0.0422 µM (active).

In the case of `O=[N+]([O-])c1ccc(NCCO)c(OCCO)c1`, the “activity, positive = activation” value is -21.9%.

For the molecule `CC1=NN(c2cc(Cl)c(S(=O)(=O)O)cc2Cl)C(=O)C1N=Nc1ccc(S(=O)(=O)O)cc1` (stereo not given), the “activity, positive = activation” value is -9.37%.

With `C[C@@H](CN(C)C)CN1c2ccccc2Sc2ccccc21`, the “activity, positive = activation” value is 6.97% [at 42.5 µM].

Consider `COC(=O)Nc1nc2ccc(C(=O)c3cccs3)cc2[nH]1`, for which the Potency was 2.66 µM (active).

As for `OCc1c[nH]c2ccccc12`, the Potency was 61.1 µM (active).

As for `CCCCCCC(C)Nc1ccc(Nc2ccccc2)cc1` (stereo not given), the “activity, positive = activation” value is -24.4%.

As to `CC1=NN(c2cccc(S(=O)(=O)O)c2)C(=O)C1`, the “activity, positive = activation” value is -6.83%.

`Nc1ccc(O)c([N+](=O)[O-])c1`: the Potency was 19.3 µM (active).

As for `CCCCCC/C=C\CCCCCCCC(=O)O`, the “activity, positive = activation” value was 2.72%.

For the molecule `COc1cc(Cl)c(OC)cc1N`, the “activity, positive = activation” value is 0.667%.

As to `CC1(C)CCC[C@]2(C)[C@H]3CCO[C@]3(C)CC[C@@H]12`, the “activity, positive = activation” value is 0.425%.

For the molecule `OCCN1CCN(CC/C=C2/c3ccccc3Sc3ccc(C(F)(F)F)cc32)CC1`, the “activity, positive = activation” value was -41.4% [at 42.5 µM].

Consider `CC(=O)Oc1ccc([N+](=O)[O-])cc1CCl`, for which the Potency was 27.3 µM (active).

Consider `NC(=O)c1cc[n+](CC2=C(C(=O)[O-])N3C(=O)[C@@H](NC(=O)Cc4cccs4)[C@H]3SC2)cc1`, for which the “activity, positive = activation” value is 3.56% [at 42.5 µM].

Take `CC(C)(C)OC(=O)c1ccc(O)cc1`: the Potency is 61.1 µM (active).

As to `CC(C)OC(=O)c1ccccc1C(=O)OC(C)C`, the “activity, positive = activation” value was -3.87%.

As to `CC(=O)OCC(=O)[C@@]1(O)[C@H](C)C[C@H]2[C@@H]3CCC4=CC(=O)C=C[C@]4(C)[C@@]3(F)[C@@H](O)C[C@@]21C`, the “activity, positive = activation” value was -8.86% [at 42.5 µM].

In the case of `CCCCCCCOC(=O)CCC`, the “activity, positive = activation” value was -1.16%.

On to `Nc1ccc(N=Nc2ccc(N)cc2)cc1`, for which the “activity, positive = activation” value was -2.73% [at 42.5 µM].

For `CN1CCCC(CC2c3ccccc3Sc3ccccc32)C1` (stereo not given), the “activity, positive = activation” value is -8.07% [at 42.5 µM].

Regarding `O=S(=O)(O)SSS(=O)(=O)O`, the “activity, positive = activation” value is 0.131%.

With `NC(Cc1c[nH]c2ccccc12)C(=O)O` (stereo not given), the “activity, positive = activation” value was 6.34% [at 42.5 µM].

For the molecule `Cc1ccc(OC(=O)CC(C)C)cc1`, the “activity, positive = activation” value is 1.16%.
